# Experimental data as given in PubChem BioAssay (NCI).
# The panel holds about 79,000 compounds, 15% with a hit somewhere; the sample as a whole holds those more often. A number with no mark means an inactive call. Calls of active or inactive are those of the source. No stated cut-off is given here; in the data, active means growth inhibition above about 70%; inactive means the rest.
# Legend:
# [1] = NCI Yeast Anticancer Drug Screen. Data for the rad52 strain (AID 147);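 further: 0% = growth of vehicle-treated control cultures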; details: S. cerevisiae rad52 mutant growth inhibition, active compounds read high
# Summary of the method: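 Here a repair-compromised yeast strain receives each compound; its growth is then quantified and normalised to vehicle-only controls.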
# [2] = NCI Yeast Anticancer Drug Screen. Data for the wt1 strain (AID 149);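 further: 0% = growth of vehicle-treated wt1 cultures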; details: S. cerevisiae wt1 strain (SPY 50644) growth inhibition, active compounds read high
# Summary of the method: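 Each compound is tested on wt1 yeast and the loss of growth versus vehicle gives the inhibition value.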
# [3] = NCI Yeast Anticancer Drug Screen. Data for the rad50EPP+ strain (AID 151);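 further: 0% = growth of vehicle-treated control cultures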; details: S. cerevisiae rad50 mutant strain, active compounds read high
# Summary of the method: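 Read-out is yeast growth inhibition relative to vehicle; cells used were the rad50EPP+ strain.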
# [4] = NCI Yeast Anticancer Drug Screen. Data for the mgt1 strain (AID 153); details: S. cerevisiae mgt1 mutant growth inhibition, active compounds read high
# Summary of the method: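 Measured: inhibition of mgt1 yeast growth by compound, normalized to vehicle-treated cultures.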
# [5] = NCI Yeast Anticancer Drug Screen. Data for the rad50 strain (AID 155);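 further: 0% = growth of vehicle-only cultures of the same strain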; details: S. cerevisiae rad50 strain growth inhibition, active compounds read high
# Summary of the method: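 Vehicle-treated cultures provide the reference for the growth inhibition reported for compound-exposed, repair-deficient yeast.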
# [6] = NCI Yeast Anticancer Drug Screen. Data for the mec2-1 strain (AID 157); details: S. cerevisiae mec2-1 strain, active compounds read high
# Summary of the method: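 Using mec2-1 yeast: add compound, measure growth, express inhibition versus vehicle-treated cultures.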
# [7] = NCI Yeast Anticancer Drug Screen. Data for the rad14 strain (AID 159);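 further: 0% = growth of vehicle-treated control cultures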; details: S. cerevisiae rad14 strain growth inhibition, active compounds read high
# Summary of the method: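 Inhibition of growth is reported for a repair-deficient yeast mutant following compound treatment, calculated relative to cultures that received vehicle.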
# [8] = NCI Yeast Anticancer Drug Screen. Data for the sgs1 mgt1 strain (AID 161);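 further: 0% = growth of cultures given vehicle only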; details: S. cerevisiae sgs1 mgt1 strain, active compounds read high
# Summary of the method: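 Yeast cells carrying a defined DNA-repair defect were exposed to test compounds. Growth inhibition was measured relative to vehicle-treated controls.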
# [9] = NCI Yeast Anticancer Drug Screen. Data for the CLN2oe strain (AID 163);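 further: 0% = growth of vehicle-only control cultures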; details: S. cerevisiae CLN2oe strain, active compounds read high
# Summary of the method: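 Whole-cell yeast growth assay. A strain engineered for altered cell-cycle control received compound, and inhibition relative to vehicle-treated cultures was recorded.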
# [10] = NCI Yeast Anticancer Drug Screen. Data for the cln2 rad14 strain (AID 165);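 further: 0% = growth equal to vehicle treated cultures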; details: S. cerevisiae cln2 rad14 strain, active compounds read high
# Summary of the method: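 Yeast strain cln2 rad14, bearing defects in cell cycle control and DNA repair, serves as the test system; values reflect growth inhibition compared with vehicle.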
# [11] = NCI Yeast Anticancer Drug Screen. Data for the bub3 strain (AID 167); details: S. cerevisiae bub3 mutant strain, active compounds read high
# Summary of the method: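 Mutant yeast screening strain plus compound; vehicle-treated cultures serve as the 0% inhibition reference.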
# [12] = NCI Yeast Anticancer Drug Screen. Data for the mlh1 strain (AID 171);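 further: 0% = growth of vehicle-treated control cultures of the same strain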; details: S. cerevisiae mlh1 strain growth inhibition, active compounds read high
# Summary of the method: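 A yeast strain with a defined genetic lesion serves as the test organism. Cultures receive compound or vehicle, and growth is measured.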
# [13] = NCI Yeast Anticancer Drug Screen. Data for the sgs1 strain (AID 173);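 further: 0% = growth of vehicle-only control cultures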; details: S. cerevisiae sgs1 mutant, active compounds read high
# Summary of the method: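 A genetically defined yeast mutant is incubated with the test compound, and its growth is compared to that of the same strain given vehicle.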
# [14] = NCI Yeast Anticancer Drug Screen. Data for the mlh1 rad18 strain (AID 175); details: S. cerevisiae mlh1 rad18 strain growth inhibition, active compounds read high
# Summary of the method: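 Steps: expose repair-defective yeast to compound; measure growth; express inhibition against vehicle-treated controls.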
# [15] = NCI Yeast Anticancer Drug Screen. Data for the rad18 strain (AID 177); details: S. cerevisiae rad18 mutant growth inhibition, active compounds read high
# Summary of the method: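 Measured value is growth inhibition of a yeast strain bearing a DNA repair alteration, referenced to vehicle-treated cells.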
# [16] = at 5.0 µM (retest, dose inferred, filed as 0.5)
# [17] = at 50.0 µM (retest, dose inferred, filed as 5.0)
compound,measurement,setting,value
COC(=O)NC1C(C)OC(OC2C/C=C(/C)C3C=CC4C(OC5CC(OC6CC(O)C(OC7CC(O)C(OC)C(C)O7)C(C)O6)C(O)C(C)O5)C(C)CC(C)C4C3(C)/C(O)=C3\C(=O)OC4(CC(C)C(CO)=CC4/C=C\2C)C3=O)CC1(C)[N+](=O)[O-] (stereo not drawn),growth inhibition,[1]; at 1.2 µM,15%
same,growth inhibition,[1]; at 3.7 µM,40%
same,growth inhibition,[1]; at 11.0 µM,41%
same,growth inhibition,[1]; at 33.0 µM,38%
same,growth inhibition,[1]; at 100.0 µM,21%
same,growth inhibition,[2]; at 1.2 µM,10%
same,growth inhibition,[2]; at 3.7 µM,22%
same,growth inhibition,[2]; at 11.0 µM,20%
same,growth inhibition,[2]; at 33.0 µM,22%
same,growth inhibition,[2]; at 100.0 µM,10%
same,growth inhibition,[3]; at 1.2 µM,10%
same,growth inhibition,[3]; at 3.7 µM,8%
same,growth inhibition,[3]; at 11.0 µM,11%
same,growth inhibition,[3]; at 33.0 µM,5%
same,growth inhibition,[3]; at 100.0 µM,11%
same,growth inhibition,[4]; at 1.2 µM,-7%
same,growth inhibition,[4]; at 3.7 µM,2%
same,growth inhibition,[4]; at 11.0 µM,-1%
same,growth inhibition,[4]; at 33.0 µM,8%
same,growth inhibition,[4]; at 100.0 µM,7%
same,growth inhibition,[5]; at 1.2 µM,5%
same,growth inhibition,[5]; at 3.7 µM,16%
same,growth inhibition,[5]; [16],23%
same,growth inhibition,[5]; at 11.0 µM,22%
same,growth inhibition,[5]; at 33.0 µM,21%
same,growth inhibition,[5]; [17],40%
same,growth inhibition,[5]; at 50.0 µM,5.7%
same,growth inhibition,[5]; at 100.0 µM,16%
same,growth inhibition,[6]; at 1.2 µM,2%
same,growth inhibition,[6]; at 3.7 µM,-5%
same,growth inhibition,[6]; [16],9%
same,growth inhibition,[6]; at 11.0 µM,-4%
same,growth inhibition,[6]; at 33.0 µM,5%
same,growth inhibition,[6]; [17],34%
same,growth inhibition,[6]; at 50.0 µM,-7.4%
same,growth inhibition,[6]; at 100.0 µM,-3%
same,growth inhibition,[7]; at 1.2 µM,13%
same,growth inhibition,[7]; at 3.7 µM,19%
same,growth inhibition,[7]; at 11.0 µM,14%
same,growth inhibition,[7]; at 33.0 µM,16%
same,growth inhibition,[7]; at 100.0 µM,13%
same,growth inhibition,[8]; [16],13%
same,growth inhibition,[8]; [17],27%
same,growth inhibition,[8]; at 50.0 µM,9.1%
same,growth inhibition,[9]; at 1.2 µM,27%
same,growth inhibition,[9]; at 3.7 µM,15%
same,growth inhibition,[9]; at 11.0 µM,20%
same,growth inhibition,[9]; at 33.0 µM,18%
same,growth inhibition,[9]; at 100.0 µM,28%
same,growth inhibition,[10]; [16],44%
same,growth inhibition,[10]; [17],33%
same,growth inhibition,[10]; at 50.0 µM,14.8%
same,growth inhibition,[11]; at 1.2 µM,22%
same,growth inhibition,[11]; at 3.7 µM,19%
same,growth inhibition,[11]; [16],34%
same,growth inhibition,[11]; at 11.0 µM,13%
same,growth inhibition,[11]; at 33.0 µM,9%
same,growth inhibition,[11]; [17],26%
same,growth inhibition,[11]; at 50.0 µM,10.7%
same,growth inhibition,[11]; at 100.0 µM,9%
same,growth inhibition,[12]; at 1.2 µM,-4%
same,growth inhibition,[12]; at 3.7 µM,5%
same,growth inhibition,[12]; at 11.0 µM,3%
same,growth inhibition,[12]; at 33.0 µM,3%
same,growth inhibition,[12]; at 100.0 µM,-2%
same,growth inhibition,[13]; at 1.2 µM,0%
same,growth inhibition,[13]; at 3.7 µM,-8%
same,growth inhibition,[13]; at 11.0 µM,-15%
same,growth inhibition,[13]; at 33.0 µM,-13%
same,growth inhibition,[13]; at 100.0 µM,-10%
same,growth inhibition,[14]; [16],27%
same,growth inhibition,[14]; [17],65%
same,growth inhibition,[14]; at 50.0 µM,10.6%
same,growth inhibition,[15]; at 1.2 µM,1%
same,growth inhibition,[15]; at 3.7 µM,17%
same,growth inhibition,[15]; at 11.0 µM,14%
same,growth inhibition,[15]; at 33.0 µM,14%
same,growth inhibition,[15]; at 100.0 µM,13%
CC1OC(O[C@H]2/C=C/C=C/C=C/C=C/C=C/C=C/C=C/[C@H](C)[C@@H](O)[C@@H](C)[C@H](C)OC(=O)C[C@H](O)C[C@H](O)CC[C@@H](O)[C@H](O)C[C@H](O)C[C@]3(O)C[C@H](O)[C@@H](C(=O)O)[C@H](C2)O3)C(O)C(N)C1O (stereo partly drawn),growth inhibition,[1]; at 1.2 µM,2%
same,growth inhibition,[1]; at 3.7 µM,45%
same,growth inhibition,[1]; at 11.0 µM,98% (active)
same,growth inhibition,[1]; at 33.0 µM,98% (active)
same,growth inhibition,[1]; at 100.0 µM,98% (active)
same,growth inhibition,[2]; at 1.2 µM,2%
same,growth inhibition,[2]; at 3.7 µM,13%
same,growth inhibition,[2]; at 11.0 µM,98% (active)
same,growth inhibition,[2]; at 33.0 µM,98% (active)
same,growth inhibition,[2]; at 100.0 µM,98% (active)
same,growth inhibition,[3]; at 1.2 µM,25%
same,growth inhibition,[3]; at 3.7 µM,97% (active)
same,growth inhibition,[3]; at 11.0 µM,99% (active)
same,growth inhibition,[3]; at 33.0 µM,99% (active)
same,growth inhibition,[3]; at 100.0 µM,98% (active)
same,growth inhibition,[4]; at 1.2 µM,17%
same,growth inhibition,[4]; at 3.7 µM,57%
same,growth inhibition,[4]; at 11.0 µM,98% (active)
same,growth inhibition,[4]; at 33.0 µM,99% (active)
same,growth inhibition,[4]; at 100.0 µM,98% (active)
same,growth inhibition,[5]; at 1.2 µM,19%
same,growth inhibition,[5]; at 3.7 µM,61%
same,growth inhibition,[5]; [16],18%
same,growth inhibition,[5]; at 11.0 µM,98% (active)
same,growth inhibition,[5]; at 33.0 µM,98% (active)
same,growth inhibition,[5]; [17],99% (active)
same,growth inhibition,[5]; at 50.0 µM,99.1% (active)
same,growth inhibition,[5]; at 100.0 µM,97% (active)
same,growth inhibition,[6]; at 1.2 µM,-2%
same,growth inhibition,[6]; at 3.7 µM,28%
same,growth inhibition,[6]; [16],32%
same,growth inhibition,[6]; at 11.0 µM,98% (active)
same,growth inhibition,[6]; at 33.0 µM,98% (active)
same,growth inhibition,[6]; [17],99% (active)
same,growth inhibition,[6]; at 50.0 µM,99.4% (active)
same,growth inhibition,[6]; at 100.0 µM,98% (active)
same,growth inhibition,[7]; at 1.2 µM,2%
same,growth inhibition,[7]; at 3.7 µM,23%
same,growth inhibition,[7]; at 11.0 µM,95% (active)
same,growth inhibition,[7]; at 33.0 µM,97% (active)
same,growth inhibition,[7]; at 100.0 µM,98% (active)
same,growth inhibition,[8]; [16],25%
same,growth inhibition,[8]; [17],99% (active)
same,growth inhibition,[8]; at 50.0 µM,99.2% (active)
same,growth inhibition,[9]; at 1.2 µM,2%
same,growth inhibition,[9]; at 3.7 µM,23%
same,growth inhibition,[9]; at 11.0 µM,98% (active)
same,growth inhibition,[9]; at 33.0 µM,98% (active)
same,growth inhibition,[9]; at 100.0 µM,98% (active)
same,growth inhibition,[10]; [16],50%
same,growth inhibition,[10]; [17],99% (active)
same,growth inhibition,[10]; at 50.0 µM,99.1% (active)
same,growth inhibition,[12]; at 1.2 µM,7%
same,growth inhibition,[12]; at 3.7 µM,78% (active)
same,growth inhibition,[12]; at 11.0 µM,98% (active)
same,growth inhibition,[12]; at 33.0 µM,98% (active)
same,growth inhibition,[12]; at 100.0 µM,98% (active)
same,growth inhibition,[13]; at 1.2 µM,10%
same,growth inhibition,[13]; at 3.7 µM,50%
same,growth inhibition,[13]; at 11.0 µM,99% (active)
same,growth inhibition,[13]; at 33.0 µM,99% (active)
same,growth inhibition,[13]; at 100.0 µM,99% (active)
same,growth inhibition,[14]; [16],47%
same,growth inhibition,[14]; [17],99% (active)
same,growth inhibition,[14]; at 50.0 µM,98.7% (active)
same,growth inhibition,[15]; at 1.2 µM,-20%
same,growth inhibition,[15]; at 3.7 µM,35%
same,growth inhibition,[15]; at 11.0 µM,97% (active)
same,growth inhibition,[15]; at 33.0 µM,98% (active)
same,growth inhibition,[15]; at 100.0 µM,97% (active)
